Assay results from PMC5540273 (PLoS ONE, 2017).

Key:
Details in all cases: concentration: 1 μM,replicates: in singlicate; n = 1
FYN = test system: FYN
GAK = test system: GAK
GCN2(Kin.Dom.2,S808G) = test system: T1, GCN2(Kin.Dom.2,S808G)
T1 construct: gene EIF2AK4

GRK1 = test system: GRK1
GRK2 = test system: T2, GRK2
T2 construct: gene ADRBK1

GRK3 = test system: T3, GRK3
T3 construct: gene ADRBK2

GRK4 = test system: GRK4
GRK7 = test system: GRK7
GSK3A = test system: GSK3A
GSK3B = test system: GSK3B
HASPIN = test system: T4, HASPIN
T4 construct: gene GSG2

HCK = test system: HCK
HIPK1 = test system: HIPK1
HIPK2 = test system: HIPK2
HIPK3 = test system: HIPK3
HIPK4 = test system: HIPK4
HPK1 = test system: HPK1
HUNK = test system: HUNK
ICK = test system: ICK
IGF1R = test system: IGF1R
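Further: KINOMEscan kinase panel screen.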

In the case of `Cl.Nc1n[nH]c2cc(-c3ccccn3)ccc12` [GSK2189892], the “%Inh” value (FYN) is reported as 0%, the “%Inh” value (GAK) is reported as 0% and the “%Inh” value (GCN2(Kin.Dom.2,S808G)) is reported as 0%. For the same compound, the “%Inh” value (GRK1) was 0%, the “%Inh” value (GRK2) was 0% and the “%Inh” value (GRK3) was 0%. For the same compound, the “%Inh” value (GRK4) was 0%, the “%Inh” value (GRK7) was 0% and the “%Inh” value (GSK3A) was 4%. For the same compound, the “%Inh” value (GSK3B) was 0%, the “%Inh” value (HASPIN) was 38% and the “%Inh” value (HCK) was 0%. The “%Inh” value (HIPK1) was 2%, the “%Inh” value (HIPK2) was 0% and the “%Inh” value (HIPK3) was 5%. The “%Inh” value (HIPK4) was 0%, the “%Inh” value (HPK1) was 38% and the “%Inh” value (HUNK) was 0%. For the same compound, the “%Inh” value (ICK) was 0% and the “%Inh” value (IGF1R) was 5%.
`Cc1ccc(C(=O)Nc2ccc(Oc3ccc4nc(NC(=O)C5CC5)cn4c3)c(F)c2)c(=O)n1-c1ccccc1` was tested, and the “%Inh” value (FYN) was 31%, the “%Inh” value (GAK) was 0% and the “%Inh” value (GCN2(Kin.Dom.2,S808G)) was 72%. The “%Inh” value (GRK1) was 0%, the “%Inh” value (GRK2) was 0% and the “%Inh” value (GRK3) was 0%. For the same compound, the “%Inh” value (GRK4) was 13%, the “%Inh” value (GRK7) was 0% and the “%Inh” value (GSK3A) was 39%. For the same compound, the “%Inh” value (GSK3B) was 0%, the “%Inh” value (HASPIN) was 0% and the “%Inh” value (HCK) was 96.6%. For the same compound, the “%Inh” value (HIPK1) was 29%, the “%Inh” value (HIPK2) was 0% and the “%Inh” value (HIPK3) was 0%. The “%Inh” value (HIPK4) was 72%, the “%Inh” value (HPK1) was 56% and the “%Inh” value (HUNK) was 22%. For the same compound, the “%Inh” value (ICK) was 0% and the “%Inh” value (IGF1R) was 0%.
With `Cn1ccc2ncnc(Oc3ccc(NC(=O)Nc4ccnc(C(F)(F)F)c4)c(Cl)c3)c21` the “%Inh” value (FYN) was 0%, the “%Inh” value (GAK) was 0% and the “%Inh” value (GCN2(Kin.Dom.2,S808G)) was 10%. For the same compound, the “%Inh” value (GRK1) was 0%, the “%Inh” value (GRK2) was 0% and the “%Inh” value (GRK3) was 29%. For the same compound, the “%Inh” value (GRK4) was 100%, the “%Inh” value (GRK7) was 0% and the “%Inh” value (GSK3A) was 11%. For the same compound, the “%Inh” value (GSK3B) was 0%, the “%Inh” value (HASPIN) was 9% and the “%Inh” value (HCK) was 0%. The “%Inh” value (HIPK1) was 35%, the “%Inh” value (HIPK2) was 0% and the “%Inh” value (HIPK3) was 0%. The “%Inh” value (HIPK4) was 0%, the “%Inh” value (HPK1) was 0% and the “%Inh” value (HUNK) was 8%. For the same compound, the “%Inh” value (ICK) was 0% and the “%Inh” value (IGF1R) was 2%.
In the case of `CN(c1cccc(CNc2nc(Nc3ccc4c(c3)CC(=O)N4)ncc2C(F)(F)F)c1)S(C)(=O)=O`, the “%Inh” value (FYN) is reported as 0%, the “%Inh” value (GAK) is reported as 33% and the “%Inh” value (GCN2(Kin.Dom.2,S808G)) is reported as 10%. The “%Inh” value (GRK1) was 25%, the “%Inh” value (GRK2) was 0% and the “%Inh” value (GRK3) was 0%. For the same compound, the “%Inh” value (GRK4) was 19%, the “%Inh” value (GRK7) was 0% and the “%Inh” value (GSK3A) was 35%. For the same compound, the “%Inh” value (GSK3B) was 0%, the “%Inh” value (HASPIN) was 0% and the “%Inh” value (HCK) was 0%. The “%Inh” value (HIPK1) was 39%, the “%Inh” value (HIPK2) was 11% and the “%Inh” value (HIPK3) was 0%. The “%Inh” value (HIPK4) was 14%, the “%Inh” value (HPK1) was 19% and the “%Inh” value (HUNK) was 0%. The “%Inh” value (ICK) was 0% and the “%Inh” value (IGF1R) was 34%.
With `CCn1c(-c2nonc2N)nc2cncc(CNC3CCNCC3)c21.Cl` [SB-747651] the “%Inh” value (FYN) was 43%, the “%Inh” value (GAK) was 19% and the “%Inh” value (GCN2(Kin.Dom.2,S808G)) was 6%. The “%Inh” value (GRK1) was 5%, the “%Inh” value (GRK2) was 0% and the “%Inh” value (GRK3) was 59%. For the same compound, the “%Inh” value (GRK4) was 0%, the “%Inh” value (GRK7) was 0% and the “%Inh” value (GSK3A) was 37%. For the same compound, the “%Inh” value (GSK3B) was 24%, the “%Inh” value (HASPIN) was 73% and the “%Inh” value (HCK) was 0%. The “%Inh” value (HIPK1) was 0%, the “%Inh” value (HIPK2) was 0% and the “%Inh” value (HIPK3) was 48%. The “%Inh” value (HIPK4) was 0%, the “%Inh” value (HPK1) was 35% and the “%Inh” value (HUNK) was 0%. The “%Inh” value (ICK) was 16% and the “%Inh” value (IGF1R) was 13%.
For `CSc1nccc(-c2c(-c3ccc(F)cc3)ncn2CCCN2CCOCC2)n1.Cl` [SB-217146], the “%Inh” value (FYN) was 0%, the “%Inh” value (GAK) was 6% and the “%Inh” value (GCN2(Kin.Dom.2,S808G)) was 0%. For the same compound, the “%Inh” value (GRK1) was 45%, the “%Inh” value (GRK2) was 0% and the “%Inh” value (GRK3) was 11%. The “%Inh” value (GRK4) was 10%, the “%Inh” value (GRK7) was 0% and the “%Inh” value (GSK3A) was 0%. The “%Inh” value (GSK3B) was 18%, the “%Inh” value (HASPIN) was 0% and the “%Inh” value (HCK) was 14%. For the same compound, the “%Inh” value (HIPK1) was 40%, the “%Inh” value (HIPK2) was 0% and the “%Inh” value (HIPK3) was 8%. The “%Inh” value (HIPK4) was 0%, the “%Inh” value (HPK1) was 0% and the “%Inh” value (HUNK) was 13%. The “%Inh” value (ICK) was 0% and the “%Inh” value (IGF1R) was 0%.
In the case of `N#Cc1cccc(C(=O)NC2CCN(c3ccnc(Nc4ccc(F)cc4)n3)C2)c1` (centres unmarked) [GSK1379708], the “%Inh” value (FYN) is reported as 30%, the “%Inh” value (GAK) is reported as 0% and the “%Inh” value (GCN2(Kin.Dom.2,S808G)) is reported as 9%. For the same compound, the “%Inh” value (GRK1) was 0%, the “%Inh” value (GRK2) was 0% and the “%Inh” value (GRK3) was 0%. The “%Inh” value (GRK4) was 2%, the “%Inh” value (GRK7) was 0% and the “%Inh” value (GSK3A) was 0%. The “%Inh” value (GSK3B) was 0%, the “%Inh” value (HASPIN) was 0% and the “%Inh” value (HCK) was 0%. The “%Inh” value (HIPK1) was 0%, the “%Inh” value (HIPK2) was 3% and the “%Inh” value (HIPK3) was 0%. For the same compound, the “%Inh” value (HIPK4) was 0%, the “%Inh” value (HPK1) was 40% and the “%Inh” value (HUNK) was 7%. For the same compound, the “%Inh” value (ICK) was 0% and the “%Inh” value (IGF1R) was 0%.
With `O=C(Nc1ccccc1)c1cccc(Oc2ccc3nccn3n2)c1` the “%Inh” value (FYN) was 1%, the “%Inh” value (GAK) was 8% and the “%Inh” value (GCN2(Kin.Dom.2,S808G)) was 0%. For the same compound, the “%Inh” value (GRK1) was 0%, the “%Inh” value (GRK2) was 0% and the “%Inh” value (GRK3) was 26%. For the same compound, the “%Inh” value (GRK4) was 0%, the “%Inh” value (GRK7) was 0% and the “%Inh” value (GSK3A) was 0%. The “%Inh” value (GSK3B) was 0%, the “%Inh” value (HASPIN) was 15% and the “%Inh” value (HCK) was 15%. The “%Inh” value (HIPK1) was 0%, the “%Inh” value (HIPK2) was 0% and the “%Inh” value (HIPK3) was 0%. The “%Inh” value (HIPK4) was 32%, the “%Inh” value (HPK1) was 0% and the “%Inh” value (HUNK) was 0%. The “%Inh” value (ICK) was 63% and the “%Inh” value (IGF1R) was 0%.
With `COc1cc2ncn(-c3cc(OCC4CCCCC4)c(C(N)=O)s3)c2cc1OC` [GSK204559] the “%Inh” value (FYN) was 29%, the “%Inh” value (GAK) was 79% and the “%Inh” value (GCN2(Kin.Dom.2,S808G)) was 6%. For the same compound, the “%Inh” value (GRK1) was 23%, the “%Inh” value (GRK2) was 7% and the “%Inh” value (GRK3) was 40%. The “%Inh” value (GRK4) was 27%, the “%Inh” value (GRK7) was 98% and the “%Inh” value (GSK3A) was 0%. The “%Inh” value (GSK3B) was 0%, the “%Inh” value (HASPIN) was 0% and the “%Inh” value (HCK) was 0%. For the same compound, the “%Inh” value (HIPK1) was 9%, the “%Inh” value (HIPK2) was 0% and the “%Inh” value (HIPK3) was 0%. For the same compound, the “%Inh” value (HIPK4) was 68%, the “%Inh” value (HPK1) was 39% and the “%Inh” value (HUNK) was 0%. For the same compound, the “%Inh” value (ICK) was 0% and the “%Inh” value (IGF1R) was 5%.
In the case of `CN1CCN(CCCNc2nccc(-c3c(-c4ccc(F)cc4)nn4cc(C(N)=O)ccc34)n2)CC1` [GW622475], the “%Inh” value (FYN) is reported as 9%, the “%Inh” value (GAK) is reported as 87% and the “%Inh” value (GCN2(Kin.Dom.2,S808G)) is reported as 5%. For the same compound, the “%Inh” value (GRK1) was 0%, the “%Inh” value (GRK2) was 0% and the “%Inh” value (GRK3) was 0%. The “%Inh” value (GRK4) was 9%, the “%Inh” value (GRK7) was 0% and the “%Inh” value (GSK3A) was 33%. For the same compound, the “%Inh” value (GSK3B) was 33%, the “%Inh” value (HASPIN) was 0% and the “%Inh” value (HCK) was 8%. The “%Inh” value (HIPK1) was 5%, the “%Inh” value (HIPK2) was 0% and the “%Inh” value (HIPK3) was 27%. The “%Inh” value (HIPK4) was 0%, the “%Inh” value (HPK1) was 13% and the “%Inh” value (HUNK) was 6%. For the same compound, the “%Inh” value (ICK) was 12% and the “%Inh” value (IGF1R) was 0%.
